Compound activity: PubChem, National Center for Advancing Translational Sciences (NCATS)
Six1-Eya2 inh = qHTS Assay for Inhibitors of the Six1/Eya2 Interaction | Homeobox protein SIX1 (Homo sapiens) + Protein phosphatase EYA2 (Homo sapiens), … | AlphaScreen GST-Six1/His-Eya2 binding, biochemical; hits give low values | activity change, % (test concentration not listed) | actives 0.56% (n = 360,000); in the data active means activity change below about -65%; inconclusive means mostly about -30% to -63%
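AlphaScreen luminescence read after one hour at 37 °C in darkness. Pin-transferred compounds met GST-Six1 and His-Eya2 protein (5X stock 250 nM/500 nM) plus glutathione donor and Ni-chelate acceptor beads (5X, 50 ug/mL).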
CtBP-E1A blk = qHTS Assay for Inhibitors of the CtBP/E1A Interaction; CtBP / adenovirus E1A interaction (AlphaScreen); AlphaScreen GST-E1A/His-CtBP binding, 1536-well; hits give low values; activity change, % (test concentration not listed); actives 0.49% (n = 340,000); AID 651724, 2012; in the data active means activity change below about -65%; inconclusive means mostly about -30% to -63%
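Protein mix (5X: 125 nM each GST-E1A, His-CtBP) was incubated with pinned compound 2 h at 37 deg C in dark, in 50 mM Tris pH 8.0 buffer with 300 mM NaCl. Glutathione donor and nickel acceptor beads followed; AlphaScreen signal read after 1 h.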
HP1b chromo inh = HTS for Inhibitors of HP1-beta Chromodomain Interactions with Methylated Histone Tails; actives 0.56% (n = 390,000); AID 540317, 2011; AlphaScreen HP1-beta / biotin-H3K9me3 peptide binding; Potency, µM (series often up to 114 µM), most hits filed as inhibitors; Chromobox protein homolog 1 (Homo sapiens), P83916; further: nearly all actives have a fitted effect of over 70% in size
Target sequence (P83916 whole entry, looked up): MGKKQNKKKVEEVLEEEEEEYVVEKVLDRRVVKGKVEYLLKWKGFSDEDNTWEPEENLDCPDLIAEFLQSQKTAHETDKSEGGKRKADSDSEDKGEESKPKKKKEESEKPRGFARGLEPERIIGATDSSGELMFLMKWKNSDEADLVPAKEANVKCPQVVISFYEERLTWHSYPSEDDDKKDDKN
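AlphaScreen: HP1-beta (50 nM) preformed 30 min with biotin-H3(1-18)K9me3 peptide (50 nM) in PBS pH 7.4, 0.01% Tween-20. Compound added for 30 min at RT, then streptavidin donor/nickel chelate acceptor beads (10 ug/mL) for 30 min.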
G9a block = qHTS Assay for Inhibitors of Histone Lysine Methyltransferase G9a; Histone-lysine N-methyltransferase EHMT2 (Homo sapiens), Q96KQ7; G9a H3K9 monomethylation, AlphaScreen, 2 h; Potency, µM (doses to about 102 µM), hits mostly inhibitors; actives 8.8% (n = 350,000); further: nearly all actives have a fitted effect of over 75% in size
Target sequence (Q96KQ7 913-1193 limits assumed): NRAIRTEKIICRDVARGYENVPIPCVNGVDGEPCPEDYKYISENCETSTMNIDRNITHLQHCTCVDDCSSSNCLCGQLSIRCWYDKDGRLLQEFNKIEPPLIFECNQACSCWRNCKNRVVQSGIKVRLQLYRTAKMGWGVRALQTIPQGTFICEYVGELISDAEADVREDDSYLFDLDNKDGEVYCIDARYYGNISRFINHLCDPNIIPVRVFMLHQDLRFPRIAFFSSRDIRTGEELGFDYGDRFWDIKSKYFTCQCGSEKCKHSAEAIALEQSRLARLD
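Quantitative HTS format: methyltransferase activity on a biotin-tagged H3K9 peptide is measured by AlphaScreen, using a rabbit anti-monomethyl-H3K9 antibody with streptavidin donor and anti-IgG acceptor beads. Final levels are 20 nM enzyme, 500 nM peptide, 20 uM SAM; 2 h RT.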
BAZ2B block = qHTS Assay for Inhibitors of BAZ2B; AlphaScreen BAZ2B-H3K14Ac peptide displacement; Potency, µM (doses to about 114 µM), actives largely listed as inhibitors; actives 4.4% (n = 360,000); further: nearly all actives have a fitted effect of over 60% in size
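Inhibition is scored as reduced AlphaScreen emission. The BAZ2B/b-H3(5-23)K14Ac complex (50 nM each) in PBS pH 7.4, 0.01% Tween-20 meets compound (up to 110 uM) for 30 min at RT before bead addition.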
JMJD2A Tudor inh = qHTS Assay for Inhibitors of JMJD2A-Tudor Domain | Lysine-specific demethylase 4A (Homo sapiens), O75164 | AlphaScreen JMJD2A-Tudor / H3K4me3 peptide binding | actives 4.4% (n = 390,000) | Potency, µM (highest dose often 114 µM), most hits filed as inhibitors; further: nearly all actives have a fitted effect of over 50% in size
Numbers stand for hits; - = inactive; ? = inconclusive; . = not tested or not shown; [ ] = remark or other dose. Hits are enriched below; roughly 10% of the tested compounds scored in any of these assays. Unless noted, the call rests on the fitted dose curve; in most records, active means well fitted inhibition curve with a large enough effect; inconclusive means small, poorly fitted or top-dose-only effect; inactive means no such curve, though single readings can be large or run the other way.

SMILES | Six1-Eya2 inh | CtBP-E1A blk | HP1b chromo inh | G9a block | BAZ2B block | JMJD2A Tudor inh
Cc1cc(N)n(-c2ccc(Oc3ccccc3)c(S(=O)(=O)O)c2)n1 | - | - | - | 50µM | 56µM | -
CO[C@H]1/C=C/O[C@@]2(C)Oc3c(C)c(O)c4c(O)c(c(C=NN5CCN(C)CC5)c(O)c4c3C2=O)NC(=O)/C(C)=C\C=C\[C@H](C)[C@H](O)[C@@H](C)[C@@H](O)[C@@H](C)[C@H](OC(C)=O)[C@@H]1C | - | - | ? | -[12.7 µM] | ? | -
CCCCCC1CCC(c2ccc(/C(N)=N/O)cc2)CC1 (stereo not given) | - | . | - | - | - | -
C=CCn1c(C)cc(-c2csc(NC(=O)C3=COCCO3)n2)c1C | - | - | - | 45µM | - | -
O=C(CSc1nnc(SCc2ccccc2Cl)s1)N/N=C/c1c[nH]c2ccccc12 | - | - | - | - | - | -
Cc1nc2ncccn2c1-c1csc(Nc2ccc(O)cc2)n1 | -87 | -90 | - | 11µM | ? | -
COc1cc(/C=N/n2c(-c3ccccc3)n[nH]c2=S)ccc1O | - | - | - | 2.2µM | - | 5µM
CN(CC(=O)Nc1ccc(F)c(F)c1F)C(=O)c1cc(-c2ccncc2)nc2ccccc12 | - | - | - | 56µM | - | -
Nc1ccccc1SC/C=C/CSc1ccccc1N | - | - | - | 11.2µM | - | -
Clc1cccc(-c2ccc(C=Nc3ccc(N4CCOCC4)cc3)o2)c1Cl | ? | . | - | 14µM | 18µM | 25µM
CC(C)(C)n1nnnc1C(c1cccnc1)N(Cc1ccccc1)Cc1ccco1 (stereo not given) | - | - | - | -[12.7 µM] | - | -
NC(=O)c1ccc(Nc2nc(C(N)c3ccccc3Cl)cs2)cc1 (stereo not given) | - | - | . | . | . | .
COc1cc(/C=C2\C(=O)NN(c3ccccc3)C2=O)ccc1OCC(N)=O | . | . | . | 50µM | - | .
O=S(=O)(Nc1ccc2c(c1)OCO2)c1ccc(F)c(F)c1 | - | - | - | - | - | -
COc1ccc(C2=CC(=O)N(Nc3ccccc3)C2=O)cc1 | - | - | - | ? | - | -
Cc1ccccc1N1CC(C(=O)Nc2nnc(SCc3ccccn3)s2)CC1=O (stereo not given) | - | - | - | ? | - | -
Cc1oc(-c2cccs2)nc1CS(=O)CC(=O)NC1CCCCCC1 (stereo not given) | - | - | - | 40µM | - | -
O=C(Nc1ccc2cccnc2c1)c1ccc(Br)cc1 | - | . | - | -[0.501 µM] | - | -
O=C(NCc1ccncc1)C(=O)Nc1nccs1 | - | - | - | 14µM | ? | ?
CCOc1ccccc1CN1CCNC(=O)C1CC(=O)NCc1nc(C)cs1 (stereo not given) | - | - | - | ? | - | -
COc1c(N2C[C@@H]3CCCN[C@H]3C2)c(F)cc2c(=O)c(C(=O)O)cn(C3CC3)c12 | . | . | . | -[2.33 µM] | . | .
Cc1cc2oc(=O)cc(CN3CCCCC3C)c2cc1C (stereo not given) | - | - | - | 50µM | - | -
CCCCC/C=C\C/C=C\C/C=C\C=C\[C@@H](O)CCCC(=O)O | . | . | . | - | . | .
COc1ccccc1NS(=O)(=O)c1ccc(C(=O)OCC(=O)NCc2ccco2)cc1 | - | - | - | 50.1µM | 50.1µM | -
CC(C)c1nnc(NC(=O)c2sc3ccccc3c2Cl)s1 | - | - | - | 45µM | - | -
SMILES | Six1-Eya2 inh | CtBP-E1A blk | HP1b chromo inh | G9a block | BAZ2B block | JMJD2A Tudor inh
Cc1[nH]c2ccc(F)cc2c1CCN(Cc1cccnc1)C(=S)Nc1cccc(F)c1 | - | - | - | ? | 32µM | ?
O=C(COC(=O)c1cccnc1Cl)Nc1ccccc1OC(F)F | - | - | - | - | - | -
CCN=c1scc(-c2ccco2)n1/N=C/c1ccc(O)cc1 | - | - | ? | 35.5µM | 50.1µM | 56.2µM
CC(C)c1ccc(Nc2ncnc3c2nc2n3CCCC2)cc1 | . | . | - | - | - | -
CC1=Nc2cc([N+](=O)[O-])ccc2NC(C)(C)C1 | - | - | - | 31.6µM | ? | ?
CC(C(=O)Nc1ccc(OCc2ccccc2)cc1)N1CCCC1 (stereo not given) | - | - | - | ? | - | -
S=C(NC1CC1)NC1CCCc2ccccc21 (stereo not given) | ? | . | - | - | 56.2µM | ?
CC(=NNC(=S)N1CCCCCC1)c1cccc2cccnc12 | ? | -90 | 50µM | . | . | 20µM
O=C(NCCCN1CCOCC1)c1c(O)c2ccccc2[nH]c1=O | - | - | - | 50µM | - | -
COc1ccccc1CN1CC(C(=O)NCc2cc(F)cc(C(F)(F)F)c2)CCC1=O (stereo not given) | - | - | - | - | - | -
COCCn1c(SCc2nnc(-c3ccccc3)o2)nc2sc3c(c2c1=O)CCC3 | - | - | - | - | - | -
CC(=O)c1cccc(NS(=O)(=O)c2cc3c(cc2C)n(C)c(=O)c(=O)n3C)c1 | . | . | - | - | - | -
CCCn1c(SCC(N)=O)nnc1-c1ccco1 | - | - | - | - | - | ?
CN(c1ccccc1C(=O)Nc1ccc2ccccc2c1)S(C)(=O)=O | - | - | - | . | . | -
CCCCCCCCCCCCCCCC(=O)NCC(COP(=O)([O-])OCC[N+](C)(C)C)OCC (stereo not given) | . | . | . | -[12.7 µM] | . | .
O=C(/C=C/C(=O)N1CCc2ccccc2C1)N1CCc2ccccc2C1 | - | . | - | - | - | -
CCOC(=O)c1c(CN2CCOCC2)n(-c2ccccc2)c2cc(Br)c(O)c(CN(C)C)c12 | - | - | - | ? | - | ?
Cc1cccc(-n2ccc(=O)c(C(=O)Nc3ccc(S(=O)(=O)Nc4onc(C)c4C)cc3)n2)c1 | - | - | - | - | ? | -
Nc1cccc(C(=O)Nc2cccc3ncccc23)c1 | - | - | - | . | - | -
CCOC(=O)C1=C(CC)OC(N)=C(C#N)C1c1ccc(OC)cc1OC (stereo not given) | - | - | - | - | - | -
COc1ccc(CNCc2ccncc2)cc1OC | - | - | - | - | - | -
CCC(=O)Nc1c2c(nn1-c1cccc(Cl)c1)CS(=O)(=O)C2 | - | . | - | - | - | -
CN(C)C(CNC(=O)c1cnc(Cl)c(Cl)c1)c1ccccc1 (stereo not given) | - | . | ? | ? | 56µM | 20µM
CCOc1ccc(C(=O)NC(=S)Nc2cccc(S(=O)(=O)NC3=NCCC3)c2)cc1 | - | - | - | ? | - | -
O=C(CC(NCCc1ccccc1)C(=O)O)Nc1ccc(O)cc1 (stereo not given) | . | . | . | 22µM | ? | .
